Assay outcomes deposited in PubChem BioAssay by several laboratories.
PG9 binder: small molecules binding HIV-1 gp120 antibody PG9. TR-FRET gp120-PG9 antibody binding. inhibition, % at 6.7 µM. 0.43% of 360,000 active; in the data active = inhibition above about 8.5%
ABCB6 inh 2: blocks the human ABCB6 transporter | Q9NP58 | K562-ABCB6 porphyrin accumulation, flow cytometry, 1 h; stronger effect = lower value | fluorescence ratio to DMSO, % at 10 µM | 0.19% of 360,000 active | AID 602162;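 active = fluorescence ratio to DMSO below 75%, the collection mean minus 3 SD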;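 also: signal is porphyrin accumulated inside mitochondria; 100% equals median channel fluorescence of DMSO control wells; lower ratio means ABCB6 inhibition with less porphyrin fluorescence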
Target sequence (Q9NP58 whole entry, looked up): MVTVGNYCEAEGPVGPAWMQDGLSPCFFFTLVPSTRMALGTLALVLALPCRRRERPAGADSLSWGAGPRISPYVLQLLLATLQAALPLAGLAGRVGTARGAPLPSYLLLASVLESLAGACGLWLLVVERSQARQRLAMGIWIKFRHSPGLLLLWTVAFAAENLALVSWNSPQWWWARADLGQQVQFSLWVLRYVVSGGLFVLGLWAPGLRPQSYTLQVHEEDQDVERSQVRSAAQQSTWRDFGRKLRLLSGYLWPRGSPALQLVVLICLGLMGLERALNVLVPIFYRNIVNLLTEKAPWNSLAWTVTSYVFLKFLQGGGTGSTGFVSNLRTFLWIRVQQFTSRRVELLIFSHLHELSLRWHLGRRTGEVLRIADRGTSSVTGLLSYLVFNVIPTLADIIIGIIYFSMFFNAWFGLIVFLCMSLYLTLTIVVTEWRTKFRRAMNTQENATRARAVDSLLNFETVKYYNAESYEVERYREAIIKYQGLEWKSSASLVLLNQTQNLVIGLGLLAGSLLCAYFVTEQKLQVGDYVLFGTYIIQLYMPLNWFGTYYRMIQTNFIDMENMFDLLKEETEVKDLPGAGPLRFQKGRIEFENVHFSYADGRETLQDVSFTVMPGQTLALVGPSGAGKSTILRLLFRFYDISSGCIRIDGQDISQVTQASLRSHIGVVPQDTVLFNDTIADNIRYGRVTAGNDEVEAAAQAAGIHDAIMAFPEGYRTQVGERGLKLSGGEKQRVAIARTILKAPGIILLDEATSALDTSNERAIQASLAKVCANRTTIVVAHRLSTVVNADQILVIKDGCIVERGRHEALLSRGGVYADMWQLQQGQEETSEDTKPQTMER
Granule exo inh: lytic granule exocytosis inhibition | AID 651702 | TALL-104 LAMP-1 surface exposure, flow cytometry; cells stimulated with thapsigargin and PMA | 0.66% of 360,000 active | inhibition, % at 10 µM;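 active = inhibition above about 55%, limit read from the data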
rCAG binder-1: r(CAG) repeat RNA binding; TO-PRO-1 dye displacement fluorescence; inhibition, % at 3 µM; 1.3% of 370,000 active; AID 651821;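 active = inhibition above the plate cutoff, the mean of all test compounds on that plate plus 3 SD, cut at about 35% in these data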;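 also: 0% = DMSO alone and 100% = 100 µM mitoxantrone as full dye displacement; higher means more dye released from RNA so lower well fluorescence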
rCAG binder conf: r(CAG) RNA repeat binding, confirmation | inhibition, % at 3 µM | 70% of 4,300 active | TO-PRO-1 dye displacement fluorescence | shares compounds with rCAG binder-1;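 active = inhibition above a per-plate cutoff, the mean inhibition of sample wells plus 3 SD, cut at about 35% in these data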;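 also: loss of TO-PRO-1 fluorescence as compound displaces dye from 1x1 AA loop RNA; 0% = DMSO only wells and 100% = 100 µM mitoxantrone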
dCAG dye counter: counter-screen for rCAG RNA binders: DNA CAG dye complex inhibitors | shares compounds with rCAG binder-1 | d(CAG) DNA oligo TO-PRO-1 dye displacement, fluorescence | inhibition, % at 3 µM | 94% of 4,300 active | AID 652068;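 active = inhibition above its plate's cutoff, the mean test-well inhibition plus 3 SD, cut at about 4.8% in these data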;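 also: 0% = DNA dye mix with DMSO and 100% = 100 µM mitoxantrone; hits displace the dye from DNA and so lower well fluorescence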
dCAG dye DR: counter-screen for rCAG binders: inhibitors of DNA CAG TO-PRO-1 complex; IC50, µM; DNA CAG/GTC duplex TO-PRO-1 dye displacement fluorescence; 20% of 250 active; shares compounds with rCAG binder-1; in the data active = IC50 below about 10 µM
dCAG TOPRO ctr: DNA CAG dye complex inhibition, late stage dose response | shares compounds with rCAG binder-1 | d(CAG) DNA duplex TO-PRO-1 dye displacement, fluorescence | IC50, µM | 80% of 30 active
rCAG binder-2: molecules binding r(CAG) RNA repeats, late stage dose response | shares compounds with rCAG binder-1 | r(CAG) RNA TO-PRO-1 dye displacement, fluorescence | IC50, µM | 100% of 30 active | AID 720651
The depositor's hits bear a star; i = inactive; x = not tested or not shown. Shown are actives, neighbours in structure and some others; about 2.5% of the full set was active somewhere. Unless noted, no rule for the calls is given here.

SMILES	PG9 binder	ABCB6 inh 2	Granule exo inh	rCAG binder-1	rCAG binder conf	dCAG dye counter	others
CC(C)NC(=O)Cn1cnc2c1c(=O)n(C)c(=O)n2C	-0.1	99.0	2.4	0.0	x	x
O=C(C1=NN[C@@H]2C(=O)N(c3cccc(C(F)(F)F)c3)C(=O)[C@H]12)c1cnccn1	-2.9	108.0	5.7	1.5	x	x
Cc1cc(NS(=O)(=O)c2ccc(NC(=O)COc3c(C)cc(Br)cc3C)cc2)no1	-1.3	102.0	10.3	71.1*	63.2*	25.5*
COC(=O)c1ccc(N2NC(=O)/C(=C/c3ccc(-c4ccc(Cl)c(C(=O)O)c4)o3)C2=O)cc1	-7.3	101.0	-0.9	40.7*	68.9*	28.8*
N#CC(=C(O)CN1CCN(c2ccccc2F)CC1)c1nc(-c2ccccc2)cs1	-0.2	98.0	0.4	51.0*	50.7*	17.8*
COc1ccc(C(=O)COC(=O)/C=C/c2ccc(S(=O)(=O)Nc3cccc(S(N)(=O)=O)c3)cc2)cc1	-1.3	95.0	46.9	46.0*	59.5*	19.5*
C[C@H]1C(C(=O)N(C)C2CCCCC2)=Cc2c(n(-c3ccc(F)cc3)c(=O)n2CCCOc2ccccc2)C=C1c1ccccc1	0.2	x	x	12.1	x	x
Nc1sc(-c2ccccc2)cc1C(=O)NCCN1CCOCC1	-11.5	x	-2.2	3.5	x	x
Cc1ccc(-c2nc3ccc(Cl)cn3c2Cc2cccc(Cl)c2)cc1	-0.6	102.0	-4.3	59.1*	42.0*	10.1*
COc1cc(/C=C2\SC(=S)N(NC(=O)c3ccc(O)c(OC)c3)C2=O)ccc1O	-4.1	249.0	20.3	23.5	x	x
COC(=O)/C(=C(O)\C=C\c1ccccc1[N+](=O)[O-])c1nc2ccccc2[nH]1	0.4	100.0	46.8	16.9	x	x
Clc1cccc(-c2nc(-c3ccc(-c4nn[nH]n4)cc3)no2)c1	-1.0	94.0	-3.9	35.5*	61.8*	19.3*	dCAG dye DR=i
CCCCCOc1ccc(C(=O)OCC(=O)Nc2cc(C)on2)cc1	0.1	100.0	0.6	0.7	x	x
O=C(O)/C(=C\c1ccc(Br)cc1)c1ccc(S(=O)(=O)N2CCCCC2)s1	-0.2	99.0	2.3	47.4*	67.0*	25.5*	dCAG dye DR=i;dCAG TOPRO ctr=8.3*;rCAG binder-2=2.76*
COc1cc(C2Nc3cccc4cccc(c34)N2)cc(OC)c1OC(C)=O	-1.1	103.0	7.2	29.3	x	x
COc1ccc(C(C)=NNc2ccc([N+](=O)[O-])cc2S(=O)(=O)Nc2ccccc2C(=O)O)c(OC)c1	0.0	91.0	0.1	76.8*	93.0*	78.2*
N#CC(=C(O)CN1CCN(c2ccccc2F)CC1)c1nc(-c2ccc(Cl)cc2)cs1	-1.2	87.0	-2.2	51.5*	62.9*	23.8*
Oc1ccc(Cl)cc1Sc1cc(Cl)ccc1O	-1.6	81.0	2.7	38.3*	43.1*	12.5*
COC1OC2COC(c3ccccc3)OC2C2OC(c3ccccc3)OC12 (stereo unspecified)	0.6	100.0	6.1	-0.3	x	x
COc1ccccc1-c1cc(C(F)(F)F)nc(S(=O)(=O)CCCC(=O)NC(C)C)n1	-1.2	86.0	4.2	-2.1	x	x
N#CC1=C(S)N(c2ccccc2)C(c2ccc(-c3ccc(Cl)c(Cl)c3)o2)NC1=O (stereo unspecified)	-2.0	102.0	11.3	84.3*	91.3*	78.5*
CC(=O)Nc1cccc(/C(C)=N/Nc2ccc(S(=O)(=O)Nc3ccccc3C(=O)O)cc2[N+](=O)[O-])c1	-1.8	105.0	-5.3	85.3*	94.1*	80.4*
O=C(OCC(=O)N1CCCCC1)c1cc2ccccc2cc1O	-2.9	104.0	-1.7	2.1	x	x
CC(C)c1ccc(OCCCN2CCC(C(O)(c3ccccc3)c3ccccc3)CC2)cc1	-0.8	x	x	1.1	x	x
Cc1ccc([N+](=O)[O-])cc1S(=O)(=O)Nc1ccc(-c2ccc(N3CCCC3)nn2)cc1	-0.1	99.0	-2.8	37.4*	43.5*	15.5*
